Reference: the supplement of paper PMC12350171
Structures can show the parent of a compound that is named as a salt.

Tests used:
Settings in all cases: 20 µM
[1] = test system: Salmonella enterica typhimurium; assay: growth AUC normalised to DMSO control (fraction of control); higher = less growth inhibition, active = hit call of the paper
Outline: (§1)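 Hemin and NAD were added to the medium for Haemophilus parainfluenzae. All pathogens, after two anaerobic passages, were inoculated at a starting OD578 of 0.01 into pre-reduced mGAM plates with 20 μM compound and 1% DMSO under breathable seals, and OD578 was read hourly for 24 h in three biological replicates. AUC of each growth curve was obtained with the trapezoidal rule up to the exponential-to-stationary transition and normalised to DMSO controls from the same plate.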

Shigella flexneri = assay: as above
Outline: as §1

Vibrio cholerae = assay: as above
Outline: as §1

[2] = test system: Yersinia pseudotuberculosis; assay: as above
Outline: as §1

P. vulgatus RND KO = assay: growth AUC normalised to DMSO control (median) (fraction of control); higher = less growth inhibition, active = hit call of the paper
Outline: (§2)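 Strains were passaged twice overnight without oxygen, then grown in mGAM in 96-well plates with each approved-drug library compound at 20 μM and 1% DMSO, starting at OD578 0.01. OD578 was read hourly for 24 h inside an anaerobic incubator. Curves were truncated at entry into stationary phase, and the trapezoidal-rule area under the curve was normalised to same-plate vehicle wells. The value is the median across three biological replicates.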

P. vulgatus WT = assay: as above
Outline: as §2

[3] = test system: S. enterica typhimurium WT; assay: as above
Outline: as §2

[4] = test system: S. enterica typhimurium tolC KO; assay: as above
Outline: as §2

Measured: growth AUC normalised to DMSO control
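Wherever growth AUC normalised to DMSO control (median) is given: active when median AUC fell below 0.1.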

CCN(CC)CCNC(=O)COc1ccc(OC)cc1 [Mefexamide hydrochloride]
inactive: [1] 1 | Shigella flexneri 0.982 | Vibrio cholerae 0.995 | [2] 1.01 | P. vulgatus RND KO 0.988 | P. vulgatus WT 0.97 | [3] 1.01 | [4] 0.998

Nc1ccc(S(=O)(=O)c2ccc(N)cc2)cc1 [Dapsone]
inactive: [1] 0.982 | Shigella flexneri 0.994 | Vibrio cholerae 0.988 | [2] 1 | P. vulgatus RND KO 1.01 | P. vulgatus WT 1 | [3] 1 | [4] 0.994

CN1CCN(CCCN2c3ccccc3Sc3ccc(C(F)(F)F)cc32)CC1 [Trifluoperazine dihydrochloride]
inactive: [1] 1.03 | Shigella flexneri 1.04 | Vibrio cholerae 1.01 | [2] 1.04 | P. vulgatus RND KO 0.974 | P. vulgatus WT 0.941 | [3] 1.02 | [4] 0.929

CCCCc1cc2ccccc2c(OCCN(C)C)n1 [Dimethisoquin hydrochloride]
inactive: [1] 1 | Shigella flexneri 1.03 | [2] 1.02 | P. vulgatus RND KO 1 | P. vulgatus WT 1.02 | [3] 0.997 | [4] 0.918
active: Vibrio cholerae 0.866

CC(C)(Oc1ccc(Cl)cc1)C(=O)O [Clofibric acid]
inactive: [1] 0.995 | Shigella flexneri 1 | Vibrio cholerae 0.986 | [2] 0.996 | P. vulgatus RND KO 0.998 | P. vulgatus WT 1.01 | [3] 0.996 | [4] 1

CCOC(=O)C1=C(C)NC(C)=C(C(=O)OC)C1c1cccc(Cl)c1Cl (stereo not given) [Felodipine]
inactive: [1] 0.987 | Shigella flexneri 1 | Vibrio cholerae 1 | [2] 0.883 | P. vulgatus RND KO 1.01 | P. vulgatus WT 1.03 | [3] 1 | [4] 1

CC1COc2c(N3CCN(C)CC3)c(F)cc3c(=O)c(C(=O)O)cn1c23 (stereo not given) [Ofloxacin]
active: [1] 0.00746 | Shigella flexneri 0.0235 | Vibrio cholerae 0.031 | [2] 0.0386 | P. vulgatus RND KO 0.0133 | P. vulgatus WT 0.0136 | [3] 0.0106 | [4] 0.00311

N=C(N)NCc1cccc(I)c1 [Iobenguane sulfate]
inactive: [1] 1.03 | Shigella flexneri 1.03 | Vibrio cholerae 1.06 | [2] 1.01 | P. vulgatus RND KO 1.09 | P. vulgatus WT 1.1 | [3] 1.01 | [4] 1

CC(C)(C)C(=O)OCOC(=O)[C@@H]1N2C(=O)[C@@H](/N=C/N3CCCCCC3)[C@H]2SC1(C)C [Pivmecillinam hydrochloride]
inactive: Vibrio cholerae 0.956 | P. vulgatus RND KO 1.01 | P. vulgatus WT 1.03 | [3] 0.158 | [4] 0.145
active: [1] 0.0179 | Shigella flexneri 0.0752 | [2] 0.0551

CCn1cc(C(=O)O)c(=O)c2cc(F)c(N3CCNC(C)C3)c(F)c21 (stereo not given) [Lomefloxacin hydrochloride]
active: [1] 0.00422 | Shigella flexneri 0.0101 | Vibrio cholerae 0.0243 | [2] 0.0292 | P. vulgatus RND KO 0.035 | [3] 0.0147 | [4] 0.0041
inactive: P. vulgatus WT 0.11

CCOC(=O)c1ccc(OC(=O)CCCCCNC(=N)N)cc1 [Gabexate mesilate]
inactive: [1] 0.993 | Shigella flexneri 0.973 | Vibrio cholerae 0.987 | [2] 0.932 | P. vulgatus RND KO 0.985 | P. vulgatus WT 1 | [3] 1 | [4] 0.325

NC(=O)N1c2ccccc2CC(=O)c2ccccc21 [Oxcarbazepine]
inactive: [1] 0.971 | Shigella flexneri 0.952 | Vibrio cholerae 0.981 | [2] 0.992 | P. vulgatus RND KO 0.989 | P. vulgatus WT 0.995 | [3] 0.999 | [4] 1

CO[C@@]1(NC(=O)CSCC#N)C(=O)N2C(C(=O)O)=C(CSc3nnnn3C)CS[C@@H]21 [Cefmetazole sodium salt]
active: [1] 0.00445 | Shigella flexneri 0.0256 | Vibrio cholerae 0.337 | [2] 0.139 | P. vulgatus RND KO 0.0391 | P. vulgatus WT 0.03 | [3] 0.00692 | [4] 0.00805

CCCc1nn(C)c2c(=O)[nH]c(-c3cc(S(=O)(=O)N4CCN(C)CC4)ccc3OCC)nc12 [Sildenafil]
inactive: [1] 1.02 | Shigella flexneri 1.07 | Vibrio cholerae 1.06 | [2] 1.03 | P. vulgatus RND KO 1.02 | P. vulgatus WT 1.02 | [3] 1.02 | [4] 1

CNCCC=C1c2ccccc2C=Cc2ccccc21 [Norcyclobenzaprine]
inactive: [1] 0.983 | Shigella flexneri 0.935 | Vibrio cholerae 0.888 | [2] 0.996 | P. vulgatus RND KO 0.943 | P. vulgatus WT 0.926 | [3] 0.994 | [4] 0.968
